The values that follow come from PubChem BioAssay (EPA / NIEHS).

Test [1] concerns the target human RAR-related Orphan Receptor beta (RORb), RORB (gene 6096) (UniProt Q92753). In words: ATG_RORb_TRANS: Attagene TRANS-FACTORIAL HepG2 Assay for human RAR-related Orphan Receptor beta (RORb) (AID 2283010; active = hit-call score of the fitted dose curve at least 0.9, where 1 is the maximum). In outline: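 HepG2 cells were transiently transfected with multiplexed GAL4-UAS reporter units expressing chimeric nuclear receptor–GAL4 proteins, then dosed for 24 h. Reporter mRNA was quantified by RT-PCR with fluorescent labelling and capillary electrophoresis; gain of signal was fitted relative to DMSO.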

Test [2] deals with human RAR-related Orphan Receptor gamma (RORg), RORC (gene 6097) (UniProt P51449). The test can be described thus: ATG_RORg_TRANS: Attagene TRANS-FACTORIAL HepG2 Assay for human RAR-related Orphan Receptor gamma (RORg) (AID 2283011; active = hit-call score of the fitted dose curve at least 0.9, where 1 is the maximum). In outline: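 Readout: reporter transcript induction (RT-PCR, fluorescent primer extension, capillary electrophoresis) after 24 h compound exposure of transiently transfected HepG2 cells carrying a RORg-Gal4 chimera and GAL4-UAS reporters; DMSO served as baseline, with increasing signal fitted.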

In test [3] the target is human Retinoid X Receptor beta (RXRb), RXRB (gene 6257) (UniProt P28702). The test can be described thus: ATG_RXRb_TRANS: Attagene TRANS-FACTORIAL HepG2 Assay for human Retinoid X Receptor beta (RXRb) (AID 2283013; active = hit-call score of the fitted dose curve at least 0.9, where 1 is the maximum). In a few lines: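 HepG2 cells transiently transfected with multiplexed reporter units driven by GAL4-UAS and exogenous chimeric NR-Gal4 proteins; treated 24 h. Reporter mRNA measured by RT-PCR, 6-FAM labelling and capillary electrophoresis; gain-of-signal fitted versus DMSO baseline.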

The target in test [4] is human Thyroid Receptor alpha (THRa1), THRA (gene 7067) (UniProt P10827). In words: ATG_THRa1_TRANS: Attagene TRANS-FACTORIAL HepG2 Assay for human Thyroid Receptor alpha (THRa1) (AID 2283014; active = hit-call score of the fitted dose curve at least 0.9, where 1 is the maximum). In outline: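 HepG2 cells transiently transfected with multiplexed GAL4-UAS reporter units for exogenous chimeric THRa1-Gal4; reporter mRNA measured 24 h after dosing by RT-PCR, 6-FAM labelling, HpaI digestion and capillary electrophoresis. Gain-of-signal fitted versus DMSO baseline.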

Read-out in test [5]: E-selectin (Homo sapiens) (UniProt P16581)
The test can be described thus: BSK_3C_Eselectin: BioMAP Diversity Plus: 3C Assay for Eselectin Biomarker Activity (AID 2283015).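 Note: cell surface E-selectin protein quantified by ELISA 24 h after dosing.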 The conditions noted are these: primary human endothelial cells (HUVEC); actives raise or lower the signal. In outline:
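Primary human umbilical vein endothelial cells (3C system) were dosed with chemical and cell-surface E-selectin measured by ELISA 24 h later. Bidirectional curve fitting used DMSO as negative control and baseline.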

Read-out in test [6]: Interleukin-1 alpha (IL1a), IL1A (gene 3552)
The test can be described thus: BSK_BE3C_IL1a: BioMAP Diversity Plus: BE3C Assay for Interleukin-1 alpha (IL1a) Biomarker Activity (AID 2283016). The following applies: primary human bronchial epithelial cells; actives raise or lower the signal. In outline: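 Human primary bronchial epithelial cells (BE3C system) were dosed with compound and IL-1a measured by ELISA 24 h later. Activity was fitted bidirectionally against DMSO baseline; cytotoxicity was tracked in parallel cultures by SRB total-protein staining.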

Read-out in test [7]: Monocyte Chemoattractant Protein-1 (MCP1), CCL2 (gene 6347)
In words: BSK_3C_MCP1: BioMAP Diversity Plus: 3C Assay for Monocyte Chemoattractant Protein-1 (MCP1) Biomarker Activity (AID 2283017). The conditions noted are these: primary human endothelial cells (HUVEC); actives raise or lower the signal. In a few lines: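 Primary human umbilical vein endothelial cells (3C system) were exposed to test chemical for 24 h, after which MCP-1 was quantified by ELISA. Activity was fitted bidirectionally against DMSO as negative control and baseline.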

Read-out in test [8]: Monocyte Chemoattractant Protein-1 (MCP1), CCL2 (gene 6347)
The test can be described thus: BSK_4H_MCP1: BioMAP Diversity Plus: 4H Assay for Monocyte Chemoattractant Protein-1 (MCP1) Biomarker Activity (AID 2283018). The conditions noted are these: primary human endothelial cells (HUVEC); actives raise or lower the signal. In a few lines:
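Human umbilical vein endothelial cells (4H system) dosed with chemical; MCP-1 measured by ELISA 24 h after dosing. Bidirectional curve fitting against DMSO negative control as baseline; parallel SRB total-protein staining tracks overt cytotoxicity.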

Read-out in test [9]: Human Leukocyte Antigen - DR isotype (HLADR), HLA-DRA (gene 3122)
In words: BSK_3C_HLADR: BioMAP Diversity Plus: 3C Assay for Human Leukocyte Antigen - DR isotype (HLADR) Biomarker Activity (AID 2283019).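 Note: ELISA of cell-surface HLA-DR on HUVEC 24 h after dosing.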 The conditions noted are these: primary human endothelial cells (HUVEC); actives raise or lower the signal. In outline:
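Primary human umbilical vein endothelial cells (3C system) were dosed with compound and cell-surface HLA-DR was quantified by ELISA at 24 h. Activity was fitted bidirectionally against DMSO as negative control and baseline.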

Read-out in test [10]: Interleukin-8 (IL8), CXCL8 (gene 3576)
In words: BSK_3C_IL8: BioMAP Diversity Plus: 3C Assay for Interleukin-8 (IL8) Biomarker Activity (AID 2283020). The following applies: primary human endothelial cells (HUVEC); actives raise or lower the signal. In outline: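 Primary human umbilical vein endothelial cells (3C system) were exposed to test chemical for 24 h, then IL-8 was quantified by ELISA. Responses were fitted bidirectionally against DMSO vehicle as baseline.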

Read-out in test [11]: Monokine induced gamma interferon (MIG), CXCL9 (gene 4283)
In words: BSK_3C_MIG: BioMAP Diversity Plus: 3C Assay for Monokine induced gamma interferon (MIG) Biomarker Activity (AID 2283021). The conditions noted are these: primary human endothelial cells (HUVEC); actives raise or lower the signal. In a few lines: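 Primary human umbilical vein endothelial cells in the 3C system were exposed to chemical for 24 h, after which MIG was quantified by ELISA. Activity was fitted bidirectionally against DMSO as negative control and baseline.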

Test [12] can be described thus: BSK_3C_SRB: Viability Assessment in the BioMAP Diversity Plus: 3C Assay (AID 2283023).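 Note: fitted both ways against DMSO so a hit may be signal rise or drop.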 The following applies: primary human endothelial cells (HUVEC). In a few lines:
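Primary human umbilical vein endothelial cells in the 3C system were read 24 h after compound dosing. Total protein was stained with 0.1% sulforhodamine B after 10% TCA fixation and read at 560 nm, with bidirectional fitting against DMSO as baseline.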

Read-out in test [13]: Matrix Metallopeptidase 1 (MMP1), MMP1 (gene 4312)
The test can be described thus: BSK_BE3C_MMP1: BioMAP Diversity Plus: BE3C Assay for Matrix Metallopeptidase 1 (MMP1) Biomarker Activity (AID 2283024). The conditions noted are these: primary human bronchial epithelial cells; actives raise or lower the signal. In a few lines:
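Primary human bronchial epithelial cells were dosed with test chemicals, and MMP1 levels were measured by ELISA 24 h later. Data were fitted bidirectionally against DMSO as the negative control and activity baseline.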

Read-out in test [14]: Pselectin, SELP (gene 6403)
In words: BSK_4H_Pselectin: BioMAP Diversity Plus: 4H Assay for Pselectin Biomarker Activity (AID 2283026). The conditions noted are these: primary human endothelial cells (HUVEC); actives raise or lower the signal. In outline: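 Primary human umbilical vein endothelial cells were exposed to test chemical for 24 h, then cell-surface P-selectin was quantified by ELISA. Activity was fitted bidirectionally against DMSO as negative control and baseline.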

Test [15] in a line: BSK_4H_SRB: Viability Assessment in the BioMAP Diversity Plus: 4H Assay (AID 2283027).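 Note: cells exposed to compound for 24 h before staining.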 The following applies: primary human endothelial cells (HUVEC). In outline: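 Human umbilical vein endothelial cells were dosed with chemical and, after 24 h, fixed with 10% TCA, stained with 0.1% sulforhodamine B, and read at 560 nm to give total protein as a cytotoxicity measure. Bidirectional fitting relative to DMSO control.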

Read-out in test [16]: Thrombomodulin, THBD (gene 7056)
In words: BSK_3C_Thrombomodulin: BioMAP Diversity Plus: 3C Assay for Thrombomodulin Biomarker Activity (AID 2283029). The following applies: primary human endothelial cells (HUVEC); actives raise or lower the signal. In a few lines: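 Primary human umbilical vein endothelial cells (3C system) were exposed to chemical for 24 h, then thrombomodulin levels were measured by ELISA. Activity was fitted bidirectionally against the DMSO negative control as baseline.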

Read-out in test [17]: Urokinase-type plasminogen activator receptor (uPAR), PLAUR (gene 5329)
The test can be described thus: BSK_4H_uPAR: BioMAP Diversity Plus: 4H Assay for Urokinase-type plasminogen activator receptor (uPAR) Biomarker Activity (AID 2283030). The conditions noted are these: primary human endothelial cells (HUVEC); actives raise or lower the signal. In a few lines: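 Primary human umbilical vein endothelial cells were exposed to chemical for 24 h before cell-surface uPAR was quantified by ELISA. Activity was fitted bidirectionally against the DMSO negative control baseline.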

Test [18] concerns the target Retinoic acid receptor RXR-alpha (Homo sapiens) (UniProt P19793). In words: ATG_RXRa_TRANS: Attagene TRANS-FACTORIAL HepG2 Assay for human Retinoid X Receptor alpha (RXRa) (AID 2283012; active = hit-call score of the fitted dose curve at least 0.9, where 1 is the maximum). In a few lines: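 HepG2 cells transiently transfected with multiplexed GAL4-UAS reporter units and chimeric NR-GAL4 fusions, dosed 24 h. Reporter mRNA measured by RT-PCR, FAM labelling, HpaI digestion and capillary electrophoresis; gain-of-signal fitted relative to DMSO baseline.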

Test [19] deals with human Vitamin D Receptor (VDR), VDR (gene 7421) (UniProt P11473). In words: ATG_VDR_TRANS: Attagene TRANS-FACTORIAL HepG2 Assay for human Vitamin D Receptor (VDR) (AID 2283022; active = hit-call score of the fitted dose curve at least 0.9, where 1 is the maximum). In outline: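 HepG2 cells were transiently transfected with multiple GAL4-UAS reporter units, so signal reflects exogenous chimeric receptor-Gal4 activity. After 24 h compound exposure, reporter mRNA was measured by RT-PCR, fluorescent labelling and capillary electrophoresis, fitted for gain of signal versus DMSO.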

A short description of test [20]: BSK_BE3C_SRB: Viability Assessment in the BioMAP Diversity Plus: BE3C Assay (AID 2283028). The following applies: primary human bronchial epithelial cells. In a few lines: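 Human primary bronchial epithelial cells were exposed to test chemicals for 24 h. Total protein in parallel cultures was then measured by staining with 0.1% sulforhodamine B after 10% TCA fixation, with absorbance read at 560 nm. Activity was fitted bidirectionally against DMSO.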

Structures are written as SMILES. Values joined by “and” are separate entries in the source; they are usually repeats but may differ in a detail not shown here. Identical values can stand only once. Results filed as inconclusive are left out. The source holds several records for some structures; these can differ, active in one and inactive in another. Active and inactive are the calls of the source. Rule for the calls, unless noted: active = hit-call score of the fitted dose curve at least 0.9, where 1 is the maximum; inactive = score below 0.9.

Chain of human Retinoid X Receptor beta (RXRb), RXRB (gene 6257) (P28702 whole entry, looked up, the tested form may be a part): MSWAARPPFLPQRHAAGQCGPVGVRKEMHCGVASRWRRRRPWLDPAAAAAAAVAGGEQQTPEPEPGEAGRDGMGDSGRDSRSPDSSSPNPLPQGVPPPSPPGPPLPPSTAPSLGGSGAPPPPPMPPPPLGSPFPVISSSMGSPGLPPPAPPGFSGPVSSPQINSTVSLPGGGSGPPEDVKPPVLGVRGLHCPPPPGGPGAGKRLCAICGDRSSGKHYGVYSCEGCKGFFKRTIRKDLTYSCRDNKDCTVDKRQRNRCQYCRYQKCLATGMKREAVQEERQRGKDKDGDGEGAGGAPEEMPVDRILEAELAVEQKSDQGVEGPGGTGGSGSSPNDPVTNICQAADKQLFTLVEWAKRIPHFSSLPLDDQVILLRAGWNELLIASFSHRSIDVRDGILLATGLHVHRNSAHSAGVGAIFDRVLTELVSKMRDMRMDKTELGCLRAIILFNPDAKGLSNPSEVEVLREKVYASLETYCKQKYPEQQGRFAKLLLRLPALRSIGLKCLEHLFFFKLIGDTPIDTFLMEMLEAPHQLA
Chain of human RAR-related Orphan Receptor beta (RORb), RORB (gene 6096) (Q92753 whole entry, looked up, the tested form may be a part): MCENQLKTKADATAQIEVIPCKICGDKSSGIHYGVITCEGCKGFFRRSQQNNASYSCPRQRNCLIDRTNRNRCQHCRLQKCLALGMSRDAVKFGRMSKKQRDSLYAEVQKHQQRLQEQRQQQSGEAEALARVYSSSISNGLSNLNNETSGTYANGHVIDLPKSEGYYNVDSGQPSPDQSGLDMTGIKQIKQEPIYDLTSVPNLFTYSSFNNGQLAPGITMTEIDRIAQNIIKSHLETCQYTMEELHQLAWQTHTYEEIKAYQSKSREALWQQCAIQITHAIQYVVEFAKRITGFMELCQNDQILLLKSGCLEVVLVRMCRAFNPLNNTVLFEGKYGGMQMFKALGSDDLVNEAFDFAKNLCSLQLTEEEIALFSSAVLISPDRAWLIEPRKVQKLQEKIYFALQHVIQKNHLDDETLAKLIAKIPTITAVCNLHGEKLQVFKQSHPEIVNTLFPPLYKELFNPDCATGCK
Chain of human Thyroid Receptor alpha (THRa1), THRA (gene 7067) (P10827 whole entry, looked up, the tested form may be a part): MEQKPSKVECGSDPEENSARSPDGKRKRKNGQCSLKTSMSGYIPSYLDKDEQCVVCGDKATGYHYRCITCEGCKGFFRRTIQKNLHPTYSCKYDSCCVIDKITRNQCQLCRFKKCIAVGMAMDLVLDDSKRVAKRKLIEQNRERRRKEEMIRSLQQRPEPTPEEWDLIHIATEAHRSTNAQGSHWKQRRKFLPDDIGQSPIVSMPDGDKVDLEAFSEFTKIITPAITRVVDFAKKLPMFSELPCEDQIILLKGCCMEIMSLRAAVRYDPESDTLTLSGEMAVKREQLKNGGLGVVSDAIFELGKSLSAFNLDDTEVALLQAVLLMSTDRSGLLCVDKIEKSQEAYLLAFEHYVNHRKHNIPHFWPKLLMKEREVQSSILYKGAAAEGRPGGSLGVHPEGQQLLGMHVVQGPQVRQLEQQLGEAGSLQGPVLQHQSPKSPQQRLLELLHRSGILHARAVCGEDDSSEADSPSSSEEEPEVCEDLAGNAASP
Chain of E-selectin (Homo sapiens) (P16581 whole entry, looked up): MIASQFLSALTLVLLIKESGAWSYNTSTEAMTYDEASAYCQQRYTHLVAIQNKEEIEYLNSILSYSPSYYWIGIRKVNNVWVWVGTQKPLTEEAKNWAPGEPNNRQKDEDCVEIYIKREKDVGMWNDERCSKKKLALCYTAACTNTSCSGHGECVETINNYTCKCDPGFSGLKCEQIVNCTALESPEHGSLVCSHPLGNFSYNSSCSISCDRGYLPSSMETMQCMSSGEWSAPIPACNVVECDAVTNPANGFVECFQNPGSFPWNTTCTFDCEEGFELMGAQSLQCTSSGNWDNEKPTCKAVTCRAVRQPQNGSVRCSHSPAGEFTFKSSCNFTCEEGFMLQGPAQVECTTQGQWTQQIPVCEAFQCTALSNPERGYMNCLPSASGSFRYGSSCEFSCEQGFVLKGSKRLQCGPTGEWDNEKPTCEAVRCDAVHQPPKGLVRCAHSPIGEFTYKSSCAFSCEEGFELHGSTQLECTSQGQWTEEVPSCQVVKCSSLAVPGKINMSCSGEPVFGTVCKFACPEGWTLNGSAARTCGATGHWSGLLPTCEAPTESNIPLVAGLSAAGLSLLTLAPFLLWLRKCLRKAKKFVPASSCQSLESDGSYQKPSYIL
Chain of human Vitamin D Receptor (VDR), VDR (gene 7421) (P11473 whole entry, looked up, the tested form may be a part): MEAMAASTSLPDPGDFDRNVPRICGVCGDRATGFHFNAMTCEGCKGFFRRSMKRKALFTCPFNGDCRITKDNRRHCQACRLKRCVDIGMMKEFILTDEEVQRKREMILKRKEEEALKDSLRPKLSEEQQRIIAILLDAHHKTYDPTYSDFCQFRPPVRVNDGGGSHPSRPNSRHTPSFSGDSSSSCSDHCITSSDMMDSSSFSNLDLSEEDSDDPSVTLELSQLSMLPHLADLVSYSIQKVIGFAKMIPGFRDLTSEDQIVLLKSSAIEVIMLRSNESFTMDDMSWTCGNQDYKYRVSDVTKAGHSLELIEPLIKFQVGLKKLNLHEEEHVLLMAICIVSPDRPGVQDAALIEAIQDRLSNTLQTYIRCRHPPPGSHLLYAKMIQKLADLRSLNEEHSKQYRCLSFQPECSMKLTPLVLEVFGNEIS
Chain of Retinoic acid receptor RXR-alpha (Homo sapiens) (P19793 whole entry, looked up, the tested form may be a part): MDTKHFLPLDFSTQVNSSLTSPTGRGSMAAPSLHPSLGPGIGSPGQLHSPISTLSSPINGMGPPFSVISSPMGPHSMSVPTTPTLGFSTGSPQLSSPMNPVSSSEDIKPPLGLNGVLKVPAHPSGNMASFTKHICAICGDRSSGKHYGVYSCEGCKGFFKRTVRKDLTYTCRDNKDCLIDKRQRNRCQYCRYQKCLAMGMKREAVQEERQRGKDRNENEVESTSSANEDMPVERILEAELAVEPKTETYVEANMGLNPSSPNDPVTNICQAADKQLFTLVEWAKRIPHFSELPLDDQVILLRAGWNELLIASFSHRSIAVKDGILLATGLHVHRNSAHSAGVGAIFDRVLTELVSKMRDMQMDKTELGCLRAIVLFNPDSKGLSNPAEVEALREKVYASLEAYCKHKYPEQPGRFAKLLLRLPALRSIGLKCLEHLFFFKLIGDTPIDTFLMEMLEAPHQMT
Chain of human RAR-related Orphan Receptor gamma (RORg), RORC (gene 6097) (P51449 whole entry, looked up, the tested form may be a part): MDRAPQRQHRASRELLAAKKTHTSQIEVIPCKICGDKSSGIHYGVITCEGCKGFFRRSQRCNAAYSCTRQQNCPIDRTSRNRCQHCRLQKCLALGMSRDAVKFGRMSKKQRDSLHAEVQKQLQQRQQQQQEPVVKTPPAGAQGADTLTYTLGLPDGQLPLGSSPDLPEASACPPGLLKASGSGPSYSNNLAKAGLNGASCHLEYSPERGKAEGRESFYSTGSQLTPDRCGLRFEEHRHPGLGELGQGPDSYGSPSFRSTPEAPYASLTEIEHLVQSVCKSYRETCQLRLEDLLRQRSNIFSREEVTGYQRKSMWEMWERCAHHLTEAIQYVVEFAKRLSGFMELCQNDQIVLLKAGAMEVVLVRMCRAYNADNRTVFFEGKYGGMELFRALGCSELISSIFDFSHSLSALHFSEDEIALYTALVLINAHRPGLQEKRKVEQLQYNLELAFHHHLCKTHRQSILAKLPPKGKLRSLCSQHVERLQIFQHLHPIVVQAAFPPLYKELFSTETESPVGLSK

As to `NC(=O)C(F)(F)C(F)(F)C(F)(F)C(F)(F)C(F)(F)C(F)(F)C(F)(F)F`, the outcome in [1], in test [2], in [3], in test [4], in [5] and in test [6] was inactive. For the same compound, the result in [7], in test [8], in test [9], in test [10], in [11] and in test [12] was inactive. Further, the outcome in test [13], in [14], in test [15], in test [16] and in [17] was inactive.
Turning to `N#Cc1ccccc1O`, the compound was classed as inactive in [1], in test [2], in [18], in test [3] and in test [19].
With `CCOCN(C(=O)CS(=O)(=O)O)c1c(C)cccc1CC`, the outcome in test [1], in [2] and in [4] was inactive.
As for `CN(N=O)C(=O)N[C@@H]1[C@@H](O)[C@H](O)[C@@H](CO)O[C@@H]1O`, the compound was classed as inactive in test [1], in test [2], in test [18], in test [4] and in test [19].
For orientation: AC50 means the concentration at which the activity in the assay is half-maximal. With `O=C(O)CCC(F)(F)C(F)(F)C(F)(F)C(F)(F)C(F)(F)C(F)(F)C(F)(F)F`, the result in test [1], in test [2], in [18], in test [5], in [6] and in [7] was inactive. Besides, the result in test [8], in [9], in [10], in [19], in test [12] and in [14] was inactive. For the same compound, the result in test [15], in [20], in [16] and in test [17] was inactive. In addition, the half-maximal activity concentration (AC50) in test [3] is 41.3 µM (active); in [13], 3.33 µM (active) and 3.8 µM (active).
As for `CCOC(OCC)OCC`, the outcome in test [1], in [2], in test [18] and in test [19] was inactive.
In the case of `CC(C)OC(=O)COc1ccc(Cl)cc1Cl`, the compound was classed as inactive in test [1].
Turning to `CCC/C=C/CO`, the compound was classed as inactive in [1], in test [18] and in test [3].
For `O=C(c1ccccc1)c1ccc(O)cc1O`, the compound was called inactive in test [1], in test [2], in [4], in test [5], in test [6] and in test [7]. For the same compound, the result in test [8], in test [9], in [10], in test [11], in test [12] and in [13] was inactive. Further, the result in test [14], in test [15], in test [16] and in [17] was inactive. In addition, in [3], the half-maximal activity concentration (AC50) was 35 µM (active).
For `CCc1cccc(C)c1N(C(=O)C(=O)O)C(C)COC` (stereo not drawn), the compound was classed as inactive in test [1], in [2], in test [18] and in test [3].
As to `O=C(O)C(F)(F)C(F)(F)C(F)(F)C(F)(F)C(F)(F)C(F)(F)C(F)F`, the call in [1], in [2], in test [18], in test [3], in [4] and in [5] was inactive. Besides, the result in test [6], in [7], in [8], in [9], in test [10] and in [11] was inactive. Moreover, the outcome in test [19], in test [12], in test [13], in test [14], in [15] and in test [16] was inactive. Also, the result in test [17] was inactive. In addition, the concentration at half-maximal activity (AC50) is 30 µM (active) in [10] and 12 µM (active) in [13].
